For assay [1], the target named is PGR (gene 5241) (UniProt P06401). The experiment in a line: TOX21_PR_BLA_Followup_Antagonist_ratio: Tox21 HEK293 Progesterone Receptor (PR) Antagonism Beta-lactamase Follow-Up Assay, Ratio (AID 2283934; active = hit-call score of the fitted dose curve at least 0.9, where 1 is the maximum;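 also: PR-UAS-bla HEK293T cells stimulated with 1 nM R5020 agonist for 16 hr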). An outline of the steps:
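Antagonist mode used 1 nM R5020 (final) as agonist on a beta-lactamase reporter line in HEK293T cells. Activity was taken from the substrate cleavage ratio after 16 hr exposure.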

A short description of assay [2]: TOX21_PR_BLA_Followup_Agonist_viability: Viability Assessment in the Tox21 HEK293 Progesterone Receptor (PR) Agonism Beta-lactamase Follow-Up Assay (AID 2283935; active = hit-call score of the fitted dose curve at least 0.9, where 1 is the maximum;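 also: signal loss means lower viability so actives are cytotoxic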). An outline of the steps: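 Multiplexed viability counter-screen: ATP-coupled luciferase signal measured after 30 min at room temperature, following 16 hr compound treatment of PR-UAS-bla HEK293T cells grown in charcoal-stripped serum.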

The nature of assay [3]: TOX21_PR_BLA_Followup_Antagonist_viability: Viability Assessment in the Tox21 HEK293 Progesterone Receptor (PR) Antagonism Beta-lactamase Follow-Up Assay (AID 2283936; active = hit-call score of the fitted dose curve at least 0.9, where 1 is the maximum;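 also: hits lower the luminescence signal meaning cytotoxicity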). The procedure, abridged:
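PR-UAS-bla HEK293T cells (3,000/well, 2% charcoal-stripped FBS) given compound plus R5020 agonist, 16 h at 37C. CellTiter-Glo added after bla read, 30 min at room temperature; luminescence loss indicates cytotoxicity.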

For assay [4], the target named is PGR (gene 5241) (UniProt P06401). The experiment in a line: TOX21_PR_LUC_Followup_Antagonist: Tox21 HEK293 Progesterone Receptor (PR) Antagonism Luciferase Follow-Up Assay (AID 2283938; active = hit-call score of the fitted dose curve at least 0.9, where 1 is the maximum;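 also: curve fitted upward as signal gain over DMSO baseline despite antagonist label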). The procedure, abridged:
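A follow-up to the PR bla screen using HEK293-PR-A-luc cells, multiplexed with cell viability to flag cytotoxicity. Reporter luminescence after 16 h compound exposure was analysed relative to DMSO.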

A short description of assay [5]: TOX21_PR_LUC_Followup_Antagonist_viability: Viability Assessment in the Tox21 HEK293 Progesterone Receptor (PR) Antagonism Luciferase Follow-Up Assay (AID 2283940; active = hit-call score of the fitted dose curve at least 0.9, where 1 is the maximum). The procedure, abridged: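 Cellular ATP, measured with luciferase-coupled CellTiter-Glo, served as the viability endpoint after HEK293-PR-A-luc cells were exposed to test compounds for 16 h at 37C.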

Assay [6] can be described thus: TOX21_PR_LUC_Followup_Agonist_viability: Viability Assessment in the Tox21 HEK293 Progesterone Receptor (PR) Agonism Luciferase Follow-Up Assay (AID 2283941; active = hit-call score of the fitted dose curve at least 0.9, where 1 is the maximum;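 also: loss of signal means cytotoxicity so actives lower viability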). An outline of the steps:
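Luminescent ATP quantitation (CellTiter-Glo) serves as the read-out; a drop flags cytotoxic compounds. Cells are HEK293-PR-A-luc grown in 10% charcoal-stripped FBS, plated 3,000/well, and exposed to compound for 16 h.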

The target in assay [7] is PGR (gene 5241) (UniProt P06401). The experiment in a line: TOX21_PR_BLA_Followup_Agonist_ratio: Tox21 HEK293 Progesterone Receptor (PR) Agonism Beta-lactamase Follow-Up Assay, Ratio (AID 2283933; active = hit-call score of the fitted dose curve at least 0.9, where 1 is the maximum). An outline of the steps: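 Agonist-mode follow-up in HEK293T cells carrying a UAS-driven beta-lactamase reporter, grown in 2% charcoal-stripped serum. Compounds act for 16 hr; activity is the ch2/ch1 cleavage ratio, with same-well CellTiter-Glo viability run in parallel.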
PGR (gene 5241), sequence (P06401 whole entry, looked up): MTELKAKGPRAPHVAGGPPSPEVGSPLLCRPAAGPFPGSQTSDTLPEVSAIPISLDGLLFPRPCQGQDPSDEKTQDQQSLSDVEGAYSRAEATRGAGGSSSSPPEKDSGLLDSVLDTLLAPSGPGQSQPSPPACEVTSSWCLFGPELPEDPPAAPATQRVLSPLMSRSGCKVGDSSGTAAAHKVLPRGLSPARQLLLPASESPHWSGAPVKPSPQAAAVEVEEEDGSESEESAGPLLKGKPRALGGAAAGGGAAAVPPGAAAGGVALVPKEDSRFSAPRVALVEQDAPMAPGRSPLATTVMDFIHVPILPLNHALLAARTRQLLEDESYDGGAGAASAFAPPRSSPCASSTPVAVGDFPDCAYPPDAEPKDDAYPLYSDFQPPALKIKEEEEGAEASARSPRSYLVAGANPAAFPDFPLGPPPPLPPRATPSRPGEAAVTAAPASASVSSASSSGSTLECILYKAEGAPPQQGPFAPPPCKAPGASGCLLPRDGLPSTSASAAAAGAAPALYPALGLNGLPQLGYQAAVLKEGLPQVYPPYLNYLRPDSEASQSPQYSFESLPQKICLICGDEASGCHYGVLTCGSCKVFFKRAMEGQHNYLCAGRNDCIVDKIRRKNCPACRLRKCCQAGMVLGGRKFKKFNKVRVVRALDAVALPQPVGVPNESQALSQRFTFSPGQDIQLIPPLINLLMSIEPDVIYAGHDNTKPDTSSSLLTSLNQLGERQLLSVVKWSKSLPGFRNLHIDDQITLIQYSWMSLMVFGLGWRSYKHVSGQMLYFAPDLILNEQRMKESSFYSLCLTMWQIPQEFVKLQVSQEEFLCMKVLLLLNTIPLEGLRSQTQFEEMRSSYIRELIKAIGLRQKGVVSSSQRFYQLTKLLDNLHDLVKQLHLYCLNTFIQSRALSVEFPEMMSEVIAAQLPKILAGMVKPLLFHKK

The target is the same in assay [8]. The experiment in a line: TOX21_PR_LUC_Followup_Agonist: Tox21 HEK293 Progesterone Receptor (PR) Agonism Luciferase Follow-Up Assay (AID 2283937). An outline of the steps: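 Agonist mode: reporter cells carrying PR-A and luciferase are treated 16 h with test compounds at 37C. Luciferase induction is measured by luminescence and fitted upward against DMSO.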
Assay [9] is described as follows: CEETOX_H295R_OHPREG_noMTC: CeeTox H295R High-throughput Steroidogenesis Assay for OH-Pregnenolone (OHPREG), maximum tolerated concentration (MTC) filtered results only (AID 2283912). As to conditions: actives raise or lower the signal. An outline of the steps: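 Steroidogenesis in H295R cells (OECD 456, modified): after 48 h forskolin priming and 48 h chemical treatment, secreted 17alpha-hydroxypregnenolone is measured by HPLC-MS/MS. Activity is fitted in both directions against DMSO; concentrations are not filtered by MTT-based MTC.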

Assay [10] in a line: CEETOX_H295R_OHPROG_noMTC: CeeTox H295R High-throughput Steroidogenesis Assay for OH-Progesterone (OHPROG), maximum tolerated concentration (MTC) filtered results only (AID 2283914). As to conditions: actives raise or lower the signal. An outline of the steps:
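Forskolin 10 uM, 48 h prestim → test cmpd in DMSO (0.1% final), 48 h → medium MTBE extraction → LC-MS/MS quant of 17alpha-OH-progesterone. Bidirectional fit vs DMSO; no MTT-based MTC filtering.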

Assay [11] in a line: CEETOX_H295R_ANDR_noMTC: CeeTox H295R High-throughput Steroidogenesis Assay for Androstenedione (ANDR), maximum tolerated concentration (MTC) filtered results only (AID 2283915). The settings on record: actives raise or lower the signal. An outline of the steps:
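H295R cells, passage 10 or below, prestimulated 48 h with 10 uM forskolin, then exposed 48 h to chemical in 0.1% DMSO. Medium androstenedione extracted with MTBE, quantified by HPLC-MS/MS; concentrations not MTC-filtered; bidirectional fit versus DMSO.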

Assay [12] can be described thus: CEETOX_H295R_ESTRADIOL_noMTC: CeeTox H295R High-throughput Steroidogenesis Assay for Estradiol, maximum tolerated concentration (MTC) filtered results only (AID 2283919). As to conditions: actives raise or lower the signal. An outline of the steps:
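H295R human adrenal cells pre-stimulated 48 h with 10 uM forskolin, then exposed 48 h to chemical (0.1% DMSO final). Estradiol in medium measured by HPLC-MS/MS after MTBE extraction and dansyl derivatization; bidirectional fit versus DMSO, concentrations not MTT-filtered.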

Assay [13] is described as follows: CEETOX_H295R_PROG_noMTC: CeeTox H295R High-throughput Steroidogenesis Assay for Progesterone (PROG), maximum tolerated concentration (MTC) filtered results only (AID 2283920). As to conditions: actives raise or lower the signal. An outline of the steps: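 H295R cells; forskolin 10 uM x 48 h prestim; test cpd 48 h, 0.1% DMSO final; media progesterone via LC-MS/MS; bidirectional fit vs DMSO; no MTT-based MTC filter applied.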

A short description of assay [14]: CEETOX_H295R_ESTRONE_noMTC: CeeTox H295R High-throughput Steroidogenesis Assay for Estrone, maximum tolerated concentration (MTC) filtered results only (AID 2283921). As to conditions: actives raise or lower the signal. An outline of the steps: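 H295R cells prestimulated 48 h with 10 uM forskolin, then exposed 48 h to chemical in 0.1% DMSO; medium estrone measured by HPLC-MS/MS after MTBE extraction and dansyl derivatization, fitted bidirectionally versus DMSO without MTT-based MTC filtering.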

The nature of assay [15]: CEETOX_H295R_TESTO_noMTC: CeeTox H295R High-throughput Steroidogenesis Assay for Testosterone (TESTO), maximum tolerated concentration (MTC) filtered results only (AID 2283924). As to conditions: actives raise or lower the signal. The procedure, abridged:
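H295R cells prestimulated 48 h with 10 uM forskolin, then exposed 48 h to chemicals in 0.1% DMSO final. Testosterone in medium quantified by MTBE extraction and HPLC-MS/MS; bidirectional fit versus DMSO, concentrations […] filtered by MTT-based maximum tolerated concentration.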

The target in a further assay is THRA (gene 7067) (UniProt P10827). The experiment in a line: TOX21_TRA_COA_Agonist_Followup_ratio: Tox21 Thyroid Hormone Receptor alpha Agonism through Coactivator Recruitment Follow-Up Assay, Ratio (AID 2283948). The procedure, abridged: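 First, compound was incubated with 2.5 nM GST-TRα LBD in 0.10% BSA. Next, 200 nM fluorescein-SRC-2 and 2 nM Tb-anti-GST antibody were added. Finally, the 520:495 nm ratio was normalized to DMSO and T3 controls.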
THRA (gene 7067), sequence (P10827 whole entry, looked up, the tested form may be a part): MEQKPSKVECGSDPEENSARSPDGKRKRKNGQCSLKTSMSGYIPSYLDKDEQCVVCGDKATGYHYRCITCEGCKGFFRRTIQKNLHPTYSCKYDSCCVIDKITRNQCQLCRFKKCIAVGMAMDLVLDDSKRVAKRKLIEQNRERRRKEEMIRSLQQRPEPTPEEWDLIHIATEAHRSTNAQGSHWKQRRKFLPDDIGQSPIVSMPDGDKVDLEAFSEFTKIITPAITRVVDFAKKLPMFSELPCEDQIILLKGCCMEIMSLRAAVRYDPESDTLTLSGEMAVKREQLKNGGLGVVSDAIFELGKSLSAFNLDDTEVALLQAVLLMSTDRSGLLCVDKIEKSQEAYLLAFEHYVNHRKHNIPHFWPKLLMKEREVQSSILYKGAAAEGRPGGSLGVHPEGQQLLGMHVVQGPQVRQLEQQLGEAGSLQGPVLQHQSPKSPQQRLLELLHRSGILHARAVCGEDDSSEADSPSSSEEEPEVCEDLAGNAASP

Assay [16] can be described thus: CEETOX_H295R_CORTISOL_noMTC: CeeTox H295R High-throughput Steroidogenesis Assay for Cortisol, maximum tolerated concentration (MTC) filtered results only (AID 2283916). The settings on record: actives raise or lower the signal. An outline of the steps: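 Cortisol secretion measured by LC-MS/MS after 48 h chemical treatment (final 0.1% DMSO) of forskolin-primed (10 uM, 48 h) H295R cells; gain or loss fitted relative to DMSO, without maximum-tolerated-concentration filtering.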

The nature of assay [17]: CEETOX_H295R_CORTIC_noMTC: CeeTox H295R High-throughput Steroidogenesis Assay for Corticosterone (CORTIC), maximum tolerated concentration (MTC) filtered results only (AID 2283917). The settings on record: actives raise or lower the signal. The procedure, abridged: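 Following OECD 456 with minor changes, H295R cultures received 10 uM forskolin for 48 h, then test chemical at 0.1% DMSO for 48 h. Media steroids were extracted and measured by LC-MS/MS.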

A short description of assay [18]: CEETOX_H295R_DOC_noMTC: CeeTox H295R High-throughput Steroidogenesis Assay for DOC, maximum tolerated concentration (MTC) filtered results only (AID 2283918). As to conditions: actives raise or lower the signal. The procedure, abridged:
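11-Deoxycorticosterone secreted by human adrenal H295R cells quantified by HPLC-MS/MS after 48 h chemical exposure (0.1% DMSO), following 48 h 10 uM forskolin prestimulation. Concentrations not filtered by MTT-derived MTC; bidirectional fitting.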

Results filed as inconclusive are left out. The source made the active and inactive calls. The calls were made as follows, unless noted: active = hit-call score of the fitted dose curve at least 0.9, where 1 is the maximum; inactive = score below 0.9.

The AC50 is the midpoint of the concentration-response curve, whichever way the signal moves. On to `Nc1ccc(-c2ccc(N)c(Cl)c2)cc1Cl`, for which the AC50 was 5.01 µM (active) with PGR (gene 5241) [1] and 6.09 µM (active) with PGR (gene 5241) [4]. The compound was called inactive in assay [2], in assay [3], in assay [5] and in assay [6].
Take `O=C1C2(Cl)C3(Cl)C4(Cl)C(Cl)(Cl)C5(Cl)C3(Cl)C1(Cl)C5(Cl)C24Cl` (configuration not stated): the outcome (with PGR (gene 5241) [7]; in assay [3]; with PGR (gene 5241) [8]; in assay [5]; in [6]) was inactive. In addition, the values for the AC50 (with PGR (gene 5241) [1]; in assay [2]; in the assay with PGR (gene 5241) [4]) were 63 µM (active), 66.2 µM (active) and 33.8 µM (active), respectively.
Turning to `C[C@H]1CCCC(=O)CCC/C=C/c2cc(O)cc(O)c2C(=O)O1`, the compound was classed as inactive (in assay [9]; in assay [12]; in assay [2]; in assay [3]; with PGR (gene 5241) [8]; with PGR (gene 5241) [4]). Further, the outcome in [5] and in [6] was inactive. In addition, the AC50 was 2.3 µM (active) in [10]; 77.4 µM (active) in [11]; 3.94 µM (active) in [13]; 36.3 µM (active) in assay [14]; 82.8 µM (active) in [15]; 14.4 µM (active) with PGR (gene 5241) [1].
Turning to `C=C(C)C(=O)[O][Sn]([CH2]CCC)([CH2]CCC)[CH2]CCC`, the result in the assay with THRA (gene 7067) was inactive.
Consider `O=C(OC1CCCCC1)c1ccccc1C(=O)OC1CCCCC1`, for which the AC50 is 2.11 µM (active) in assay [9], 0.549 µM (active) in assay [10] and 13.5 µM (active) in [18]. The call in assay [16], in assay [17] and in assay [13] was inactive.
Turning to `Cn1sc(Cl)cc1=O`, the compound was called inactive in assay [9], in [10], in [16], in assay [17], in assay [18] and in assay [12]. The compound was called inactive in assay [13] and in [14].
As for `Clc1ccc(C2(Cn3cncn3)CC(Br)CO2)c(Cl)c1` (configuration not stated), the AC50 is 37.7 µM (active) in the assay with PGR (gene 5241) [1] and 46.1 µM (active) in the assay with PGR (gene 5241) [4]. The outcome in [2], in assay [3], in assay [5] and in assay [6] was inactive.
On to `CCC1(c2ccc(N)cc2)CCC(=O)NC1=O` (configuration not stated), for which the outcome in assay [9], in assay [10], in assay [11], in assay [16], in assay [17] and in assay [18] was inactive. Besides, the result in assay [13] and in assay [15] was inactive.

For the origin of these results see PubChem BioAssay (EPA / NIEHS).
